In assay [1] the target is Nuclear receptor subfamily 1 group I member 3 (Homo sapiens) (UniProt Q14994). Kind of assay: qHTS assay to identify small molecule antagonists of the constitutive androstane receptor (CAR) signaling pathway (AID 1224838).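 Also: HepG2 cells stably expressing hCAR with CYP2B6 luciferase reporter stimulated by CITCO; nearly all actives have a fitted effect of over 40% in size.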 The method, boiled down:
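Luminescence from a CYP2B6-2.2kb promoter reporter in hCAR-expressing HepG2 cells reflects CAR signaling. Cells received compounds at 15 concentrations and 50 nM CITCO (final), then incubated 24 h at 37 C/5% CO2.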

Assay [2] has the same target. Kind of assay: qHTS assay to identify small molecule agonists of the constitutive androstane receptor (CAR) signaling pathway (AID 1224839). Also: nearly all actives have a fitted effect of over 15% in size. Also: potency is read from the fitted curve at half-maximal effect.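 As to activation: HepG2 cells stably carrying human CAR and a CYP2B6 luciferase reporter.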 The gist of the method:
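Stable hCAR/CYP2B6-2.2kb HepG2 line in DMEM with 10% FBS; compounds (15 concentrations) and 0.75 uM PK11195 final, 24 h at 37 C/5% CO2, then ONE-Glo luminescence after 30 min.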
For orientation: In qHTS, concentration-response curves come from the screen itself.

Assay [3] is described as follows: qHTS assay to identify small molecule antagonists of the estrogen related receptor signaling pathway with the pleiotropic PPARgamma coactivator (PGC) from Tox21 10K library (AID 1224841; call rule not given here; also: actives are mostly falling curves and most rising ones were filed inactive; nearly all actives have a fitted effect of over 50% in size; also: potency is read from the fitted curve at half-maximal effect). The method, boiled down:
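Cells stably carrying the PGC/ERR reporter, seeded at 2,000 per well, received pin-transferred compounds 6 h post-plating. Exposure lasted 18 h at 37 C. Signal: One-Glo luminescence.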

A short description of assay [4]: qHTS assay to identify small molecule agonists of the estrogen related receptor signaling pathway with the pleiotropic PPARgamma coactivator (PGC) from Tox21 10K library (AID 1224842). Also: nearly all actives have a fitted effect of over 15% in size. Also: potency is read from the fitted curve at half-maximal effect. The gist of the method: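 PGC/ERR reporter cell line, 2,000 cells per well, incubated 6 h at 37 C before 23 nL compound in DMSO was added. After 18 h at 37 C, One-Glo luminescence read following 30 min at room temperature.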

Assay [5] is described as follows: qHTS assay to identify small molecule agonists of the hypoxia (HIF-1) signaling pathway - cell viability counter screen (AID 1224844; calls by dose curve; also: nearly all actives have a fitted effect of over 50% in size; also: potency is read from the fitted curve at half-maximal effect). The gist of the method:
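Viability counter screen: HRE-bla ME-180 cells plated 5 hrs before compound addition, treated 17 hrs at 37C and 5% CO2, then CellTiter-Glo added after the FRET reporter read; luminescence after 30 min.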

Assay [6] can be described thus: qHTS assay to identify small molecule agonists of the hypoxia (HIF-1) signaling pathway (AID 1224846; active = well fitted activation curve with a large enough effect in the signal ratio in the repeat runs, not every such curve was filed as active; the % refers to the signal ratio). The method, boiled down:
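Agonist mode reporter screen. ME-180 cells stably expressing bla under HRE control received test compounds in DMSO for 17 hrs (37C, 5% CO2), and beta-lactamase activity was then detected with the CCF4-AM FRET substrate.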

A short description of assay [7]: qHTS assay to identify small molecule antagonists of the estrogen related receptor (ERR) signaling pathway from Tox21 library (AID 1224848). Also: nearly all actives have a fitted effect of over 50% in size. Also: potency is read from the fitted curve at half-maximal effect. The method, boiled down:
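Quantitative high-throughput format: ERR reporter cells (2,000/well) pre-incubated 6 h, treated 18 h at 37 C with compounds in DMSO alongside positive and negative controls, then read by ONE-Glo luminescence.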

Assay [8] in a line: qHTS assay to identify small molecule agonists of the estrogen related receptor (ERR) signaling pathway from Tox21 library (AID 1224849; calls by dose curve; also: nearly all actives have a fitted effect of over 15% in size). As to conditions: ERR reporter cell line, ONE-Glo luciferase, 18 h. The gist of the method:
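Quantitative HTS in agonist format: NTP ERR cell line, compounds transferred in DMSO after 6 h plating, 18 h incubation at 37 C, ONE-Glo luminescence endpoint.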

Assay [9] is described as follows: qHTS RealTime-Glo MT Cell Viability Assay in HepG2 cells - 24 hour (AID 1224867). Also: nearly all actives have a fitted effect of over 50% in size. The gist of the method:
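HepG2 cells were seeded at 600 cells/well together with NanoLuc luciferase and a cell-permeant prosubstrate, preincubated 5 h at 37 C/5% CO2, then pin-dosed with compounds in DMSO. Nonlytic luminescence from viable cells was read at each time point.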

Assay [10] can be described thus: A CellTox Green Cytotoxicity Assay to monitor cytotoxicity in HEK293 cells - 0 hour (AID 1224869). Also: nearly all actives have a fitted effect of over 50% in size. The method, boiled down:
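Dead-cell fluorescence measured kinetically: asymmetric cyanine dye, HEK293, 600 cells/well, 5 h settle, 23 nL cpd/DMSO, 37 C, reads 0–40 h every 8 h.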

The nature of assay [11]: qHTS RealTime-Glo MT Cell Viability Assay in HepG2 cells - 40 hour (AID 1224870). Also: nearly all actives have a fitted effect of over 50% in size. Also: potency is read from the fitted curve at half-maximal effect. The gist of the method:
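HepG2 cells (600/well) mixed with RealTime-Glo MT reagent, settled 5 h at 37 C/5% CO2 before compound addition. Nonlytic NanoLuc luminescence from viable-cell prosubstrate reduction read repeatedly during 40 h treatment at 37 C.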

For assay [12], the target named is Luciferin 4-monooxygenase (Photinus pyralis) (UniProt P08659). As to the kind of experiment: qHTS assay to identify small molecule inhibitors of firefly luciferase (AID 1224835). Also: nearly all actives have a fitted effect of over 25% in size. Also: potency is read from the fitted curve at half-maximal effect. The method, boiled down: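 Biochemical qHTS: compounds run as interplate titrations against purified firefly enzyme, with D-luciferin and ATP each at its KM concentration. Light output recorded by CCD imaging.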

Assay [13] in a line: qHTS assay to identify small molecule agonists of the constitutive androstane receptor (CAR) signaling pathway - cell viability counter screen (AID 1224836). Also: nearly all actives have a fitted effect of over 45% in size. The gist of the method:
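Fluorescence from CellTiter-Fluor indicates live cells after 23 h exposure. The human hepatoma line expresses hCAR and a CYP2B6-2.2kb reporter. Incubation medium contains 0.75 uM PK11195 (final).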

Assay [14] can be described thus: qHTS assay to identify small molecule antagonists of the constitutive androstane receptor (CAR) signaling pathway - cell viability counter screen (AID 1224837). Also: nearly all actives have a fitted effect of over 45% in size. Also: potency is read from the fitted curve at half-maximal effect. The gist of the method: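 Cells are seeded, rested 4 hr at 37 C/5% CO2, dosed with compound (15-point series) and 50 nM CITCO, incubated a further 23 hr, and then CellTiter-Fluor reagent is added before fluorescence is read. The line is HepG2 with stable hCAR and CYP2B6-2.2kb.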

Assay [15] is described as follows: qHTS assay to identify small molecule antagonists of the estrogen related receptor signaling pathway with the pleiotropic PPARgamma coactivator (PGC) from Tox21 10K library - cell viability counter screen (AID 1224840; active = well fitted cell-killing curve with a large enough effect in the repeat runs, not every such curve was filed as active; also: nearly all actives have a fitted effect of over 40% in size). The gist of the method:
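Cell viability is measured by CellTiter-Fluor fluorescence in PGC/ERR cells that receive compounds after a 6-hour attachment period and are then incubated 17.5 hours at 37 C.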

Assay [16] has as its target Thyrotropin receptor (Homo sapiens) (UniProt P16473). Kind of assay: qHTS assay to identify small molecule agonists of the thyroid stimulating hormone receptor (TSHR) signaling pathway (AID 1224843; calls by dose curve; also: nearly all actives have a fitted effect of over 45% in size). The method, boiled down: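 Agonist-mode screen: TSHR HEK293 cells received test chemicals for half an hour at room temperature, then HTRF cAMP detection reagents for one hour prior to fluorescence measurement. Each chemical ran as a 15-concentration series, triplicated.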

Assay [17] can be described thus: qHTS assay to identify small molecule agonists of H2AX (AID 1224845; active = well fitted activation curve with a large enough effect in the signal ratio in the repeat runs, not every such curve was filed as active; the % refers to the signal ratio). The gist of the method:
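Wild-type CHO-K1 cells, plated overnight, exposed 3hr at 37C to 15 concentrations (0.76% DMSO final). Lysed, then HTRF anti-pH2AX (S139) cryptate and anti-H2AX-d2 antibodies, 24 hr room temperature; 665/620 nm emission read.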

Assay [18] in a line: qHTS assay to identify small molecule agonists of H2AX - cell viability counter screen (AID 1224847; calls by dose curve; also: nearly all actives have a fitted effect of over 30% in size; also: potency is read from the fitted curve at half-maximal effect). The gist of the method:
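Viability of CHO-K1 (wild type) cells after 3 hr compound exposure was measured by CellTiter-Glo luminescence.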

Assay [19] is described as follows: qHTS RealTime-Glo MT Cell Viability Assay in HEK293 cells - 32 hour (AID 1224868). The method, boiled down: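 HEK293 cells were seeded at 600 cells/well together with NanoLuc luciferase and cell-permeant prosubstrate, preincubated 5 h at 37 C/5% CO2, then given compound in DMSO by pintool. Luminescence from viable-cell prosubstrate reduction was read repeatedly over 40 h.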

A number with no mark means an inactive call. Inconclusive results are not listed. Activity calls are given as the source filed them. Unless noted, calls follow the shape of the dose curve; as a rule, active = well fitted curve in the direction sought with a large enough effect in the repeat runs; inconclusive = weak or mixed curves; inactive = no such curve, though single readings can be large; an effect the other way counts as inactive or inconclusive.
% is scaled to controls: 0 for no effect and ±100 for the full control effect.

Sequence of Thyrotropin receptor (Homo sapiens) (P16473 whole entry, looked up): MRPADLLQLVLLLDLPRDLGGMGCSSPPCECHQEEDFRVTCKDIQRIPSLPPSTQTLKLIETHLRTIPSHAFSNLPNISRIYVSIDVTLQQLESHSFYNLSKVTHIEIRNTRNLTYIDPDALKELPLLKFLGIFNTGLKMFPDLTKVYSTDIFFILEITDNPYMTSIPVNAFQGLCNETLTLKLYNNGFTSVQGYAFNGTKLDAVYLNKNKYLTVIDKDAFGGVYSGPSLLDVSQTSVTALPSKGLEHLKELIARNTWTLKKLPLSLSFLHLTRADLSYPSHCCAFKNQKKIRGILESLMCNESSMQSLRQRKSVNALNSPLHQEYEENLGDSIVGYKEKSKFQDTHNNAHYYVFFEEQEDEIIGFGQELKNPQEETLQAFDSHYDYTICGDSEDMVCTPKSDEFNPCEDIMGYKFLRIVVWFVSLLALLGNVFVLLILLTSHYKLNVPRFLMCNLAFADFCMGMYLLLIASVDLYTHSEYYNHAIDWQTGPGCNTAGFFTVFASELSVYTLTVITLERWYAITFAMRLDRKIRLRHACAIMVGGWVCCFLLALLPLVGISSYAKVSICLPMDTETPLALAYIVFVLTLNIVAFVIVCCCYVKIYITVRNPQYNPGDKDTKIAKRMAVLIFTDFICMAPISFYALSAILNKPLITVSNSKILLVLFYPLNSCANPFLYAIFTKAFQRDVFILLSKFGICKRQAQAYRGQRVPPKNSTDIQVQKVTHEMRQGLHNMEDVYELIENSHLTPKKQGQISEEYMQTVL
Sequence of Luciferin 4-monooxygenase (Photinus pyralis) (P08659 whole entry, looked up): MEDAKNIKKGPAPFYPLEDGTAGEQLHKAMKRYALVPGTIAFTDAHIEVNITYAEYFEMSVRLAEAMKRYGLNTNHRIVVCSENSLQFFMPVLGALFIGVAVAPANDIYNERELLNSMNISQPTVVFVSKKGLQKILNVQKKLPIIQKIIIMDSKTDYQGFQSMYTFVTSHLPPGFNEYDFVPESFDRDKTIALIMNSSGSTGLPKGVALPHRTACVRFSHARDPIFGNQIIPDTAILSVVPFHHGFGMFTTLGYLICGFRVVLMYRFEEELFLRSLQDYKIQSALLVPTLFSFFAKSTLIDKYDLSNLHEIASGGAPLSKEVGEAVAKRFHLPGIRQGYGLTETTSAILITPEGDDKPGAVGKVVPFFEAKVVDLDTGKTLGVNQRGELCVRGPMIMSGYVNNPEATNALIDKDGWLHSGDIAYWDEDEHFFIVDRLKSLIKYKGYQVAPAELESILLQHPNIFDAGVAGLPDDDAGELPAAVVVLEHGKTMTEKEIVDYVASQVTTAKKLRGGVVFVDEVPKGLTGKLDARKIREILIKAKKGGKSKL
Sequence of Nuclear receptor subfamily 1 group I member 3 (Homo sapiens) (Q14994 whole entry, looked up): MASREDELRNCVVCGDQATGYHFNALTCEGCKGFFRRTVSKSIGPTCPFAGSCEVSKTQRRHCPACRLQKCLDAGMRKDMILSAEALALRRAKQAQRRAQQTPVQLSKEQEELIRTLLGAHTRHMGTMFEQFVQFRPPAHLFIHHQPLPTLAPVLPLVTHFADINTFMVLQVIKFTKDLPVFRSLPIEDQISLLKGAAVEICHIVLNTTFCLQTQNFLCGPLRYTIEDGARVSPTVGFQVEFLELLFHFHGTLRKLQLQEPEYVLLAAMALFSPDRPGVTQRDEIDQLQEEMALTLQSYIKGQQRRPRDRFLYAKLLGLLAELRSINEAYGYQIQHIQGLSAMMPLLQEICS

On to `CC(C)=CCC1=C(O)c2ccccc2C(=O)C1=O`, for which the Potency result in [1], in [4], in assay [5], in assay [6], in assay [9] and in [10] was “inactive” each time. Further, the Potency entry in [11] was “inactive”. In addition, the figures for the Potency in assay [2], in assay [3] and in [7] were 27.1 µM (active), 2.42 µM (active) and 1.92 µM (active), respectively. The activity change, positive = activation in assay [8] (at 92.4 µM (top of the series)) is -51.5%.
On to `COc1ccc(-c2coc3cc(O)ccc3c2=O)cc1`, for which the Potency in [12] was 2 µM (active). The Potency result in assay [13], in assay [14], in assay [15], in assay [16], in assay [5] and in assay [17] was “inactive” throughout. Further, the Potency result in assay [6], in [18], in assay [9], in [19] and in assay [11] was “inactive” throughout.
As to `O=C(O)[C@H](O)[C@@H](O)[C@H](O[C@@H]1O[C@H](CO)[C@H](O)[C@H](O)[C@H]1O)[C@H](O)CO`, the Potency entry in assay [12], in [13], in [14], in assay [15], in [16] and in assay [5] was “inactive” in each case. Further, the Potency result in assay [17], in [18], in assay [9], in assay [19], in assay [10] and in assay [11] was “inactive” in each case.
On to `Cl[Si](Cl)(c1ccccc1)c1ccccc1`, for which the Potency result in assay [12], in assay [13], in assay [14], in [15], in assay [16] and in assay [5] was “inactive” each time. Moreover, the Potency entry in assay [17], in assay [6], in [9], in assay [19], in [10] and in assay [11] was “inactive” throughout.
Take `O=C(Oc1ccccc1)Oc1ccccc1`: the Potency in assay [12] was 31.6 µM (active); in assay [11] it was 34.5 µM (active). The Potency result in assay [13], in assay [14], in assay [15], in assay [4], in assay [16] and in assay [5] was “inactive” in each case. Besides, the Potency entry in assay [17], in [6], in assay [18], in assay [7], in assay [19] and in assay [10] was “inactive” each time. Also, the activity change, positive = activation in assay [8] (at 92.4 µM (top of the series)) was -11.4%.
As to `CC(C)=CCNc1ncnc2c1ncn2[C@@H]1O[C@H](CO)[C@@H](O)[C@H]1O`, the Potency result in assay [12], in assay [15], in assay [3], in [16], in assay [9] and in [10] was “inactive” throughout. In addition, the Potency result in assay [11] was “inactive”. Moreover, the Potency in assay [14] was 3.35 µM (active); in [4] it was 5.96 µM (active); in [5], 8.49 µM (active); in assay [18], 1.96 µM (active); in [7] it was 10.6 µM (active). For the same molecule, in assay [8] (at 42.5 µM (top of the series)), the activity change, positive = activation was -51%.
Turning to `O=c1c(O)c(-c2ccc(O)cc2O)oc2cc(O)cc(O)c12`, the Potency entry in assay [13], in assay [14], in assay [1], in assay [2], in assay [15] and in assay [16] was “inactive” each time. The Potency result in assay [9], in assay [19], in assay [10] and in [11] was “inactive” throughout.
With `OC12N=C(c3ccccc3)SC1Cc1cc(Cl)ccc12` (stereo not drawn), the Potency in assay [12] is 35.6 µM (active); in assay [4], 8.63 µM (active). Also, the Potency result in [13], in [14], in [3], in [5], in assay [17] and in assay [6] was “inactive” in each case. In addition, the Potency entry in [7], in assay [9], in assay [10] and in [11] was “inactive” in each case. Also, the activity change, positive = activation in assay [8] (at 92.4 µM (top of the series)) is 47.6% (active).

Values taken from PubChem BioAssay (Tox21).
